Measurements taken from the supplement of paper PMC10849652.
The full data set covers some 7,900 targets. This sample favours those with a hit. About 0.6% of all pairs of compound and target were hits.

Columns and labels:
Assay in all cases: log2 fold change, soluble protein after heating vs DMSO (PISA); higher = thermal stabilisation; K562 cells, 10 uM, 30 min; active = over 0.2 and 3.5 SD of the protein, either way, in both replicates (recomputed)
[1] = compound: C#Cc1cccc(Nc2ncnc3cc(OCCOC)c(OCCOC)cc23)c1 [erlotinib]
How it was run: (§1)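 K562 cells at 2×10^6 cells/mL were given 10 μM compound for 30 min. Aliquots then went through 3 min of heating across 48°C-58°C, were pooled, and were extracted in PBS with 0.5% NP-40 at 4°C, and the supernatant after 21,000xg for 90 min was quantified by TMTpro 16plex LC-MS/MS with channel sums equalised. Thermal stability relative to control samples, from duplicates, is given as log2 fold change.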

[2] = compound: C/C(=N\NC(=O)C1=CC(=CC=C1)S(=O)(=O)N2CCOCC2)/C3=C(C=CC(=C3)Cl)O
How it was run: as §1

[3] = compound: C1=CC(=C(C=C1Cl)C2=NC3=NC=CN=C3C(=N2)NC4=CC=NC=C4)F
How it was run: as §1

[4] = compound: C1=CC(=CC=C1C2=NC3=C(N2)C=C(C=C3)C(=O)N)OC4=CC=C(C=C4)Cl
How it was run: as §1

[5] = compound: C1=CC2=C(C=CC(=C2)/C=C\3/C(=O)NC(=NCC4=CC=CS4)S3)N=C1
How it was run: as §1

[6] = compound: C1=CC=C(C=C1)C2=NC(=C(N2)C3=CC=NC=C3)C4=CC(=C(C=C4)Cl)O
How it was run: as §1

[7] = compound: C1=CC=C2C(=C1)C3=NNC4=CC=CC(=C43)C2=O
How it was run: as §1

[8] = compound: C1CCN(C1)C(=O)NC2=CC=CC(=C2)NC3=NC=C(C(=N3)NCCC4=CN=CN4)Br
How it was run: as §1

[9] = compound: C1CN(CCC1(CC2=CC=C(C=C2)Cl)N)C3=NC=NC4=C3C=CN4
How it was run: as §1

[10] = compound: C1COCCN1CCN2C3=CC=CC=C3N=C2NC(=O)C4=CC(=CC=C4)[N+](=O)[O-] [IRAK-1-4 Inhibitor I]
How it was run: as §1

[11] = compound: CC(=O)c1cnc2ccc(-c3cc(Cl)c(O)c(Cl)c3)nc2c1N[C@H]1CC[C@H](CN(C)C)CC1
How it was run: as §1

[12] = compound: CC(C)(C)Cn1c(N)nc2ccc(-c3[nH]c(C(C)(C)C)nc3-c3ccc(F)cc3)nc21 [ralimetinib]
How it was run: as §1

[13] = compound: CC(C)(O)CC(=O)NCCn1ccc2ncnc(Nc3ccc(Oc4cccc(C(F)(F)F)c4)c(Cl)c3)c21
How it was run: as §1

[14] = compound: CC(C)C1=C2N=C(C=C(N2N=C1)NCC3=CC=CC=C3)NCCCCCCN
How it was run: as §1

[15] = compound: CC(C)C[C@@H](C=O)NC(=O)[C@H](CC(C)C)NC(=O)[C@H](CC(C)C)NC(=O)OCc1ccccc1
How it was run: as §1

[16] = compound: CC(C)N(C[C@H]1O[C@@H](n2cnc3c(N)ncnc32)[C@H](O)[C@@H]1O)[C@H]1C[C@@H](CCc2nc3cc(C(C)(C)C)ccc3[nH]2)C1 [pinometostat]
How it was run: as §1

[17] = compound: CC1=C(C(CC(=O)N1)C2=CC=C(C=C2)C(F)(F)F)C(=O)NC3=C(C=C4C(=C3)C=NN4)F
How it was run: as §1

[18] = compound: CC1=C(C2=C(C=C1)C(=O)C3=CC=CC=C3N2CCCN)C
How it was run: as §1

[19] = compound: C1=CC2=NC=CN=C2C=C1/C=C/3\C(=O)NC(=O)S3
How it was run: as §1

[20] = compound: C=CC(=O)N1CCC[C@@H](n2nc(-c3ccc(Oc4ccccc4)cc3)c3c(N)ncnc32)C1 [ibrutinib]
How it was run: as §1

Measured: log2 fold change

COX17 (UniProt Q14061)
inactive: [1] -0.032 | [2] -0.064 | [3] 0.375 | [4] -0.009 | [5] 0.035 | [6] 0.207 | [7] 0.404 | [8] -0.117 | [9] 0 | [10] -0.14 | [11] -0.052 | [12] 0.41 | [13] -0.158 | [14] 0.019 | [15] -0.196 | [16] -0.014 | [17] 0.241 | [18] 0.086

CDCA2 (UniProt Q69YH5)
UniProt Q69YH5, sequence (Q69YH5 whole entry, looked up): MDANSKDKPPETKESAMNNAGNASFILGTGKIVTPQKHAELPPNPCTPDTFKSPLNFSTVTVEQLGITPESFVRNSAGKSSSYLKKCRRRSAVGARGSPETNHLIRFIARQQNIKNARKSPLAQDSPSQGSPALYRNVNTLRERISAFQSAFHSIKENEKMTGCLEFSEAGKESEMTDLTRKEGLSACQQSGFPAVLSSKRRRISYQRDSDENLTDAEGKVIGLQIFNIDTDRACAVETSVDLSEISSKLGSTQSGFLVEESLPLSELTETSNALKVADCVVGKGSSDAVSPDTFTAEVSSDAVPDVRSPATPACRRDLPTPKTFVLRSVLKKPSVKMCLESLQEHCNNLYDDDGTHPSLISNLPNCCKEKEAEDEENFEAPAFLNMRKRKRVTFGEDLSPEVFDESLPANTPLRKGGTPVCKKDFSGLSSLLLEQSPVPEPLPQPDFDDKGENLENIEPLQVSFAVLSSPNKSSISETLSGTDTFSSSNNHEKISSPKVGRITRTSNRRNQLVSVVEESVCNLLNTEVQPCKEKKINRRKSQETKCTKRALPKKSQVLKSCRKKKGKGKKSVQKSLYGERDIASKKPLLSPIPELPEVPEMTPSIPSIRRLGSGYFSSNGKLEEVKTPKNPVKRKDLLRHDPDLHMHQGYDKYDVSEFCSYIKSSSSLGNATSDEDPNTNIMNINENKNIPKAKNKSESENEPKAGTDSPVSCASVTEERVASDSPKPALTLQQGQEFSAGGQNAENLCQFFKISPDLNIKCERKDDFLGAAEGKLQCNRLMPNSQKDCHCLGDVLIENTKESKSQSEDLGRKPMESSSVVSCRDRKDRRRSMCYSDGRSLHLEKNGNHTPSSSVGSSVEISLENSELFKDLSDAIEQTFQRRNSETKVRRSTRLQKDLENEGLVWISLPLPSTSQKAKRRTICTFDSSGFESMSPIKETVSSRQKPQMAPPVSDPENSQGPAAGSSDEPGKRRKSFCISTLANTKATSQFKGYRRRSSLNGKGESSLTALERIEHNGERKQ
inactive: [2] -0.46 | [3] 0.043 | [4] -0.333 | [5] 0.048 | [6] -0.002 | [7] -0.033 | [8] -0.082 | [9] 0.256 | [10] 0.023 | [11] 0.011 | [12] 0.081 | [13] -0.138 | [14] -0.009 | [15] 0.188 | [16] -0.008 | [17] -0.018 | [18] -0.003
active: [1] 0.519

CLPP (UniProt Q16740)
inactive: [1] -0.025 | [2] 0.013 | [3] -0.069 | [4] 0.037 | [5] 0.042 | [19] 0.003 | [6] 0.023 | [7] 0.035 | [8] -0.028 | [9] 0.022 | [10] -0.023 | [11] 0.022 | [12] -0.012 | [13] 0.017 | [14] 0.097 | [15] -0.008 | [16] -0.094 | [17] -0.011 | [18] 0.079

CLN8 (UniProt Q9UBY8)
UniProt Q9UBY8, sequence (Q9UBY8 whole entry, looked up): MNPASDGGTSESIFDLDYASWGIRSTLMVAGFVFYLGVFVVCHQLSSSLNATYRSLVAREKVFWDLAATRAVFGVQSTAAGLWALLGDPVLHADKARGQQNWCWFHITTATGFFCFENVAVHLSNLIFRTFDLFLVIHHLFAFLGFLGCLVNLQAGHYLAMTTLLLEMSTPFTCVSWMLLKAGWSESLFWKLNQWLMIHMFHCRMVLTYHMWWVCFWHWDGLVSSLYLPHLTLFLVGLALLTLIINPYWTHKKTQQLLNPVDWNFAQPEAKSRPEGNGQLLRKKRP
inactive: [1] 0.012 | [2] 0.198 | [4] 0.01 | [5] 0.212 | [19] 0.099 | [6] -0.208 | [7] -0.06 | [8] 0.003 | [9] -0.171 | [11] -0.164 | [12] 0.643 | [14] 0.017 | [15] 0.139 | [17] 0.043 | [18] 0.138

CDKN1B (UniProt P46527)
inactive: [1] -0.076 | [2] 0.027 | [3] -0.133 | [4] 0.064 | [5] -0.217 | [19] -0.049 | [6] -0.1 | [7] -0.01 | [10] 0.023 | [20] 0.015 | [11] 0.173 | [12] -0.024 | [13] 0.012 | [14] 0.215 | [16] -0.023 | [17] 0.018
active: [15] 0.536

CCNC (UniProt P24863)
UniProt P24863, sequence (P24863 whole entry, looked up): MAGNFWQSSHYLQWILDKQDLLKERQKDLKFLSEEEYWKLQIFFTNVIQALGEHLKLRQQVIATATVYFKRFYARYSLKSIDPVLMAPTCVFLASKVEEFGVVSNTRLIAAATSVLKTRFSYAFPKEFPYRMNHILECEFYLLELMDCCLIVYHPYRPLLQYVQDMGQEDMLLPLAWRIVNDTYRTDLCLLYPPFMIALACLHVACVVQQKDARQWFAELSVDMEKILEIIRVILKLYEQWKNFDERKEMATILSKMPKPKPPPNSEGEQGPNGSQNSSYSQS
inactive: [1] -0.056 | [2] -0.077 | [3] -0.122 | [4] -0.026 | [5] 0.096 | [19] 0.256 | [6] -0.001 | [7] 0.209 | [10] 0.071 | [20] -0.082 | [12] -0.027 | [13] 0.053 | [14] 0.041 | [15] 0.071 | [16] -0.058
active: [11] 0.595

CDK2AP2 (UniProt O75956)
inactive: [1] -0.142 | [2] -0.007 | [3] 0.037 | [4] 0.043 | [5] 0.063 | [19] 0.103 | [6] 0.007 | [7] 0 | [10] -0.087 | [20] 0.011 | [11] 0.094 | [12] 0 | [13] -0.077 | [14] 0.258 | [16] -0.135 | [17] 0.03
active: [15] -0.438

CNOT4 isoform 9 (UniProt O95628)
inactive: [1] -0.011 | [2] -0.022 | [4] 0.047 | [5] 0.089 | [19] 0.018 | [6] 0.053 | [7] 0.245 | [8] 0.175 | [9] 0.455 | [10] 0.09 | [20] 0.089 | [11] 0.189 | [12] 0.128 | [14] -0.068 | [15] 0.015 | [16] -0.028 | [17] -0.024 | [18] 0.202

CENPE (UniProt Q02224)
inactive: [1] 0.268 | [2] 0.525 | [4] -0.096 | [19] 0.098 | [6] 0.072 | [7] 0.444 | [8] 0.011 | [9] 0.032 | [10] 0.046 | [20] -0.184 | [11] 0.431 | [12] 0.119 | [14] 0.211 | [15] 0.11 | [16] -0.002 | [18] 0.101
active: [5] -0.875

CLINT1 (UniProt Q14677)
UniProt Q14677, sequence (Q14677 whole entry, looked up): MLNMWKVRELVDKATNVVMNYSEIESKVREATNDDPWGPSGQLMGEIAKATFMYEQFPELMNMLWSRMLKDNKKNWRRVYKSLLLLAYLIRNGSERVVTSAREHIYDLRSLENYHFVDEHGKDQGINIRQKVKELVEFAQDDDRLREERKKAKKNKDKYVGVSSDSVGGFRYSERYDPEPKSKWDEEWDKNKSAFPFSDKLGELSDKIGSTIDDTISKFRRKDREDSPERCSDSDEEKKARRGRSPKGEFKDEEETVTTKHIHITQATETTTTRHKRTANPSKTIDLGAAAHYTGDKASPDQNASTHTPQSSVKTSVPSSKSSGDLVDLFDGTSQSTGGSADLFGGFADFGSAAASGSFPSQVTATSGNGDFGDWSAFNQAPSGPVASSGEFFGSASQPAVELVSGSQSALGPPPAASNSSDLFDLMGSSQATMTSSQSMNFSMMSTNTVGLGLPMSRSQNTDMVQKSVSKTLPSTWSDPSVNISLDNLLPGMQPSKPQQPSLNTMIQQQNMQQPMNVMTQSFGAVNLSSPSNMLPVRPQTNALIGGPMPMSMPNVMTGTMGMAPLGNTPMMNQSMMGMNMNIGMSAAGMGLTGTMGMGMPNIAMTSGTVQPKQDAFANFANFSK
inactive: [2] -0.106 | [3] -0.12 | [5] -0.176 | [19] 0.035 | [7] 0.031 | [8] -0.097 | [9] -0.057 | [11] 0.059 | [13] 0.221 | [16] 0.058 | [17] 0.099 | [18] -0.114

CAD (UniProt H7BZB3)
inactive: [2] -0.061 | [5] 0.242 | [7] -0.058 | [11] -0.322

CCNT2 (UniProt O60583)
active: [11] -0.797
inactive: [2] 0 | [3] -0.105 | [5] -0.029 | [6] -0.025 | [7] -0.08 | [8] -0.176 | [9] -0.027 | [12] 0.191 | [13] 0.059 | [15] 0.116 | [17] 0.011 | [18] -0.062

COMMD3-BMI1 (UniProt R4GMX3)
inactive: [2] -0.043 | [3] -0.051 | [5] 0.077 | [7] -0.169 | [8] -0.191 | [9] 0.095 | [11] 0.055 | [13] -0.003 | [17] 0.028 | [18] -0.071

CPNE5 (UniProt Q9HCH3)
active: [9] -0.879
inactive: [1] 0.074 | [4] -0.175 | [8] 0.087 | [14] -0.209 | [18] -0.225

CRMP1 isoform 2 (UniProt Q14194)
UniProt Q14194, sequence (Q14194 whole entry, looked up): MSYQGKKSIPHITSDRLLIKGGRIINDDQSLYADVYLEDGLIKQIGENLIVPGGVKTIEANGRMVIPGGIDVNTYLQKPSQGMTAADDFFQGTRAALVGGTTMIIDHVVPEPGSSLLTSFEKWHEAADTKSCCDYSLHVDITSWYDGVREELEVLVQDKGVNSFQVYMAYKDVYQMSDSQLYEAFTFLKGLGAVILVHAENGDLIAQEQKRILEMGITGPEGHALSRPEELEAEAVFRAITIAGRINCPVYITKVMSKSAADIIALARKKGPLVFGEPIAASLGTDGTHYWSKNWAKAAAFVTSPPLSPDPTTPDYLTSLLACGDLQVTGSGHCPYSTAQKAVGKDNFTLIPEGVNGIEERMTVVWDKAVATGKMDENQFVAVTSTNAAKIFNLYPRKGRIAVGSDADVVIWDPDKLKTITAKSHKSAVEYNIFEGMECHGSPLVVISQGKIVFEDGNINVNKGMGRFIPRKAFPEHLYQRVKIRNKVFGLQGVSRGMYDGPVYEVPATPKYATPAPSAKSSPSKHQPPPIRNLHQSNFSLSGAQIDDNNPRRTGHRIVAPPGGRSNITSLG
inactive: [1] -0.1 | [2] -0.273 | [4] 0.009 | [5] 0.101 | [19] -0.011 | [7] -0.037 | [8] 0.088 | [9] -0.014 | [20] 0.038 | [11] -0.224 | [14] 0.124 | [17] 0.196 | [18] 0.181

CLCN5 isoform 2 (UniProt P51795)
UniProt P51795, sequence (P51795 whole entry, looked up): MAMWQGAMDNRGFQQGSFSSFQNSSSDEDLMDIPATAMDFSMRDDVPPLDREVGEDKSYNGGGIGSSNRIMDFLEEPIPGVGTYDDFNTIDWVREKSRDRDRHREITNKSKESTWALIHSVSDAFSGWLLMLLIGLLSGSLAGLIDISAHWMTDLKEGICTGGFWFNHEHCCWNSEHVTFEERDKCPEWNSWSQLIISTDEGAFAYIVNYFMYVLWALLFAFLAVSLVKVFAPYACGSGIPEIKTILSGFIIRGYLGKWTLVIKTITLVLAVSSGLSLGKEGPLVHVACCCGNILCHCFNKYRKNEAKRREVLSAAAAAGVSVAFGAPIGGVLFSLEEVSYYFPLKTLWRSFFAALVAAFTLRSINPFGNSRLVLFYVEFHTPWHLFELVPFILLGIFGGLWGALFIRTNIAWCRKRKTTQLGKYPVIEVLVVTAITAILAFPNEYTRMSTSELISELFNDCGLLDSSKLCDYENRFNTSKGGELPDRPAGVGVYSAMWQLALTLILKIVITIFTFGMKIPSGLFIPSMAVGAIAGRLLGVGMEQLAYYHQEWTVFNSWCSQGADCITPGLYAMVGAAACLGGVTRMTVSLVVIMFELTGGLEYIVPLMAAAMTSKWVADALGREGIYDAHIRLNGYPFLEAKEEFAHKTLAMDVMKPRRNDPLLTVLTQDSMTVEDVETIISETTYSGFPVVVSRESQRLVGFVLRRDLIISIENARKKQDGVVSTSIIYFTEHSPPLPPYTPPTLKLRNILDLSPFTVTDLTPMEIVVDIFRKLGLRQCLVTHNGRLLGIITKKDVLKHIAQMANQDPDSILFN
inactive: [1] -0.009 | [4] 0.064 | [6] 0.125 | [8] -0.098 | [9] -0.011 | [10] -0.019 | [12] -0.154 | [14] -0.29 | [15] -0.004 | [16] 0.061 | [17] 0.021 | [18] 0.009

CFAP47 (UniProt Q6ZTR5)
active: [2] -0.734
inactive: [3] 0.053 | [5] 0.355 | [19] -0.123 | [7] 0.132 | [20] -0.109 | [11] 0.153 | [13] 0.006

CLPTM1L (UniProt G5E9Z2)
inactive: [2] 0.109 | [3] 0.492 | [5] -0.139 | [19] 0.284 | [7] 0.174 | [8] 0.145 | [9] 0.272 | [11] -0.03 | [13] -0.556 | [17] 0.106 | [18] -0.201

CHPT1 (UniProt Q8WUD6)
inactive: [2] 0.181 | [3] 0.24 | [5] 0.078 | [6] 0 | [7] -0.024 | [8] -0.004 | [9] 0.01 | [11] 0.023 | [12] -0.132 | [13] 0.223 | [15] -0.002 | [17] 0.26 | [18] 0.044

CCM2 isoform 2 (UniProt Q9BSQ5)
UniProt Q9BSQ5, sequence (Q9BSQ5 whole entry, looked up): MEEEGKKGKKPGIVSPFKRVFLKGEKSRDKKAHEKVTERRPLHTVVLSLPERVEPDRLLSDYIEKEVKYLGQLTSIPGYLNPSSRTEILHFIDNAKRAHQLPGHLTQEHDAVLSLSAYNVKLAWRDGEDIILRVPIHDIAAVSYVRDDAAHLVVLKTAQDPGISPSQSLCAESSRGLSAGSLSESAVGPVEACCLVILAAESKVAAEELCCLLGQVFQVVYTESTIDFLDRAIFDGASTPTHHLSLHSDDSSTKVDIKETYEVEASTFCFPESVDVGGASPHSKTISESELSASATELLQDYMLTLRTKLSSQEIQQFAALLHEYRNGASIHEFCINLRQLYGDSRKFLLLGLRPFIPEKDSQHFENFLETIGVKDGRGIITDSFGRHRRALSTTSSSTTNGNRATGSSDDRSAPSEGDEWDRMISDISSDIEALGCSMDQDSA
inactive: [1] 0.142 | [3] -0.042 | [4] 0.035 | [19] 0.083 | [6] 0.013 | [8] 0.09 | [9] 0.16 | [10] 0.027 | [20] -0.004 | [12] 0.04 | [13] 0.027 | [14] -0.085 | [15] 0.009 | [16] 0.056 | [18] -0.013

CASK (UniProt O14936)
UniProt O14936, sequence (O14936 whole entry, looked up): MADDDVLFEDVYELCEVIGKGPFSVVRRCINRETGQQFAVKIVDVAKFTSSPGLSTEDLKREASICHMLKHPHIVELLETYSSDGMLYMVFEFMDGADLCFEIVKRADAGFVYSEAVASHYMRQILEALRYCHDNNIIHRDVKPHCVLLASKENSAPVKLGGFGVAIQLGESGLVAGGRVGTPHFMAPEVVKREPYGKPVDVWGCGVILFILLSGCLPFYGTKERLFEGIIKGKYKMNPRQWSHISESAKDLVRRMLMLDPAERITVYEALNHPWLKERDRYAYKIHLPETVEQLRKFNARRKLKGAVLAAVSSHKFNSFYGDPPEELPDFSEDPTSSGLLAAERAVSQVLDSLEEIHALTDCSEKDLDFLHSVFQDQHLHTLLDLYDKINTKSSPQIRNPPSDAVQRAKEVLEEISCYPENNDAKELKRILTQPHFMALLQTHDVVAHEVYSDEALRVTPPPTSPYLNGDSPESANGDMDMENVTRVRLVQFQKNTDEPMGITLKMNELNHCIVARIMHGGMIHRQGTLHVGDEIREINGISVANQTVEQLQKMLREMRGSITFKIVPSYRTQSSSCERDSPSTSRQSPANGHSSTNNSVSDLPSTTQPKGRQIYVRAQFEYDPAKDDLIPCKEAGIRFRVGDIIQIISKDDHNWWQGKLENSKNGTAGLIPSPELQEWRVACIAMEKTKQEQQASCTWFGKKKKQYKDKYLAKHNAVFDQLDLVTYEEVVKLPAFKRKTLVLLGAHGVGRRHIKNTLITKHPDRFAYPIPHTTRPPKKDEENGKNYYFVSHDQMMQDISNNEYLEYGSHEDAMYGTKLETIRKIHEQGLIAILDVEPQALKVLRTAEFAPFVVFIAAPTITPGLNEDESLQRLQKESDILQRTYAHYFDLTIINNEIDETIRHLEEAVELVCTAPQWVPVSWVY
active: [11] -0.483
inactive: [1] -0.018 | [2] -0.07 | [4] 0.01 | [5] 0.038 | [7] -0.136 | [10] 0.036 | [14] 0.177 | [16] 0.081

CLN3 (UniProt Q13286)
inactive: [1] 0 | [3] 0.025 | [4] 0.162 | [19] 0.117 | [6] -0.05 | [8] 0.055 | [9] 0.026 | [10] 0.106 | [12] -0.05 | [13] -0.011 | [15] -0.043 | [16] -0.113 | [17] 0.054 | [18] -0.147
active: [14] -0.532

C5orf30 (UniProt Q96GV9)
inactive: [2] 0.267 | [3] -0.056 | [5] 0.062 | [7] -0.347 | [8] 0.01 | [9] 0.128 | [13] 0.059 | [18] -0.284
active: [11] -0.917

CKS2 (UniProt P33552)
inactive: [2] 0.125 | [5] 0.116 | [19] -0.001 | [7] -0.032 | [8] 0.022 | [9] 0.02 | [20] -0.087 | [11] -0.168 | [17] 0.047 | [18] -0.058
